Bioassay records as filed in PubChem.
Compounds with a hit are over-represented: about 12% of the library has one in this group of screens.
JMJD2A Tudor = inhibitors of human JMJD2A Tudor domain | O75164 | AlphaScreen JMJD2A-Tudor / H3K4me3 peptide binding | Potency, µM (series often up to 114 µM), for inactives: at the highest dose activity change, negative = inhibition, actives largely listed as inhibitors | 390,000 tested, 4.4% active; note: % is set by controls: 0 for no effect and ±100 for the full control effect; nearly all actives have a fitted effect of over 50% in size
HP1b chromo inh = blocks HP1-beta chromodomain binding to methylated histone tails | Potency, µM (doses to about 114 µM), inactives show at the highest dose activity change, negative = inhibition, hits mostly inhibitors | 390,000 tested, 0.56% active | AlphaScreen HP1-beta / biotin-H3K9me3 peptide binding | P83916; note: nearly all actives have a fitted effect of over 70% in size
Target sequence (P83916 whole entry, looked up): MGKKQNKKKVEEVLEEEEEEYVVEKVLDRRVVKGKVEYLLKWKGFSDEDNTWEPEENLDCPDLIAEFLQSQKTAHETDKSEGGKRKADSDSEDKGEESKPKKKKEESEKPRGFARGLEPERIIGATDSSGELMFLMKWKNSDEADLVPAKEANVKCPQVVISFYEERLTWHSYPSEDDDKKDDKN
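HP1-beta protein (50 nM final) preincubated 30 min at room temperature with biotinylated H3(1-18)K9me3 peptide (50 nM) in PBS pH 7.4, 0.01% Tween-20, then compound added for 30 min. AlphaScreen streptavidin donor/nickel chelate acceptor beads (10 ug/mL final), 30 min dark, luminescence read.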
L3MBTL1 inh = inhibitors of human L3MBTL1; Q9Y468; AlphaScreen L3MBTL1–H3K9me1 peptide binding; 230,000 tested, 0.66% active; Potency, µM (titrated, usually from 57.1 µM), without a hit: at the highest dose activity, negative = inhibition, most hits filed as inhibitors; note: % is set by controls: 0 for no effect and ±100 for the full control effect; nearly all actives have a fitted effect of over 60% in size
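L3MBTL1 (50 nM) pre-complexed 30 min with biotinylated H3(1-15)K9me1 peptide (75 nM), then compounds added for 30 min at room temperature; AlphaScreen streptavidin donor/nickel chelate acceptor beads (10 ug/mL final) read after 30 min dark incubation.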
Sfp PPTase inh = blocks B. subtilis Sfp PPTase activity; Q9F4F7; Biochemical Sfp PPTase activity, qHTS; Potency, µM, for inactives: largest response in the series, negative = inhibition, hits mostly inhibitors; 310,000 tested, 3.5% active; AID 1490;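 note: the enzyme is Sfp with the accession as filed and its product quenches rhodamine fluorescence; 0% = enzyme reaction without inhibitor and -100% = no enzyme wells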
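Buffer: 50 mM Hepes-Na pH 7.6, 10 mM MgCl2, 0.01% Nonidet P-40, 0.01% BSA. Enzyme 15 nM, pre-exposed to compound 15 min; substrates then added and fluorescence change tracked over 30 min.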
BAZ2B inh = inhibitors of human BAZ2B bromodomain; Q9UIF8; AlphaScreen BAZ2B-H3K14Ac peptide displacement; Potency, µM (top dose mostly 114 µM), for the others: top-dose activity change, negative = inhibition, usual class: inhibitors; 360,000 tested, 4.4% active; AID 504333; note: % is set by controls: 0 for no effect and ±100 for the full control effect; nearly all actives have a fitted effect of over 60% in size
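Inhibition is scored as reduced AlphaScreen emission. The BAZ2B/b-H3(5-23)K14Ac complex (50 nM each) in PBS pH 7.4, 0.01% Tween-20 meets compound (up to 110 uM) for 30 min at RT before bead addition.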
G9a block = blocks human histone lysine methyltransferase G9a; G9a H3K9 monomethylation, AlphaScreen, 2 h; Potency, µM (series often up to 102 µM), for inactives: at the highest dose activity, negative = inhibition, actives largely listed as inhibitors; 350,000 tested, 8.8% active; AID 504332; note: % is set by controls: 0 for no effect and ±100 for the full control effect; nearly all actives have a fitted effect of over 75% in size
Target sequence (Q96KQ7 913-1193 limits assumed): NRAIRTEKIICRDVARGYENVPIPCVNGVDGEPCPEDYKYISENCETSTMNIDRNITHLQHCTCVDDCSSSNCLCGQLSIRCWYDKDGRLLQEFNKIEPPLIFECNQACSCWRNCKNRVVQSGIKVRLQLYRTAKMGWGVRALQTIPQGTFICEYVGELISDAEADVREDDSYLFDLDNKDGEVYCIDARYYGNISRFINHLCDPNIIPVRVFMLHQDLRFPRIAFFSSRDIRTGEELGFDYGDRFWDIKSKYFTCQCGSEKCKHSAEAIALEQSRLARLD
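AlphaScreen read-out: biotin-H3K9 peptide (500 nM) methylation by 20 nM enzyme with 20 uM SAM, 2 h at room temperature after 15 min compound preincubation; anti-monomethyl H3K9 antibody plus donor/acceptor beads, 10 min dark.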
Starred values were filed as active, the others as inactive; ? = inconclusive; nt = not tested or not shown; ! = not confirmed by another sample; [ ] = dose if it differs, or a comment. Calls come from the whole dose curve; as a rule, active = well fitted curve in the direction sought with a large enough effect; inconclusive = small, poorly fitted or top-dose-only effect, or another doubt; inactive = no such curve, though single readings can be large; an effect the other way counts as inactive or inconclusive. Potency is the fitted concentration of half-maximal effect.

SMILES	JMJD2A Tudor	HP1b chromo inh	L3MBTL1 inh	Sfp PPTase inh	BAZ2B inh	G9a block
O=C(CC1Nc2ccccc2NC1=O)NCCc1ccccc1 (stereo not given)	-18.1%[57.1 µM]	53.4%	-10.2%	26.9%	4.7%	11.2µM*
CCC(C(=O)NCCc1ccccc1)n1nc(C)n2c(cc3sccc32)c1=O (stereo not given)	-13.5%	17.3%	nt	nt	-0.3%	3.2%[59 µM]
COc1cc2ccccc2cc1C(=O)N(CCN(C)C)c1nc2c(OC)ccc(OC)c2s1	39.8µM*	?	nt	-25.0%	?	44.7µM*
CCOC(=O)c1sc(N)nc1C(C)(C)C	-6.2%[11.4 µM]	0.2%	-0.6%	-11.1%	9.3%	15.8µM*
COc1cc2sc3ccc(C#Cc4ccccn4)cc3c(=O)c2cc1OC	?	30.9%	nt	nt	nt	nt
COc1ccc(-c2cc(C3CCN(C(=O)OC(C)(C)C)CC3)[nH]n2)cc1	?	-14.5%	-4.8%	5.3%	-13.3%	2.7%
COc1ccc(-c2c[n+]3c4n2CCCCC4=C(c2ccc(Br)cc2)C3)cc1	56.2µM*	-13.0%	-11.2%	44.7µM*	39.8µM*	8.91µM*
CCc1ccccc1NC(=O)Cn1nnc(-c2nc(-c3ccncc3)no2)c1N	-1.0%	30.9%	nt	nt	-13.2%	7.08µM*
Cc1csc(SCC(=O)c2ccc(S(=O)(=O)N3CCOCC3)cc2)n1	56.2µM*	-10.3%	-10.3%	?	-7.5%	28.2µM*
CCOC(=O)OCC1C=C[C@H](c2cc(-c3ccccc3)ccc2O)C(c2ccc(C(C)=O)cc2)O1 (stereo not given in full)	nt	nt	nt	13.4%	nt	nt
O=C(Cc1cccs1)N(c1ccc(Br)cc1)C1C=CS(=O)(=O)C1 (stereo not given)	20µM*	-4.9%	6.5%	14.7%	-15.9%	3.5%
COc1ccc2c(C)c(CC(=O)N3CCN(C(=O)C4COc5ccccc5O4)CC3)c(=O)oc2c1C (stereo not given)	17.8µM*	-21.1%	nt	14.0%	-1.5%	5.4%
NC(N)=NC(=O)Cc1c(Cl)cccc1Cl	6.5%	37.3%	2.6%	89.1µM*!	6.7%	12.6µM*!
CCc1nc2ccc(C(=O)NCc3ccccc3C)cc2nc1CC	-8.3%	18.3%	nt	nt	1.1%	7.9%[59 µM]
O=C(c1cccc(F)c1)N1CCN(Cc2ccc3c(c2)OCO3)CC1	1µM*	?	2.4%[2.29 µM]	?	50.1µM*	2.3%[0.501 µM]
CN(CC(=O)NCCCN1CCOCC1)S(=O)(=O)c1ccc(Cl)cc1	1.4%	29.9%	8.4%	nt	nt	nt
COc1cc(NC(C)=O)c2ncccc2c1NC(C)=O	-15.9%	22.1%	nt	14.9%	2.2%	5.9%
CC(C)c1cccc(C(C)C)c1NC(=O)CNCC(O)c1ccccc1 (stereo not given)	56.2µM*	-32.3%	nt	-13.1%	50.1µM*	9.6%
O=S(=O)(c1ccc2nc(Cl)c(Cl)nc2c1)N1CCN(S(=O)(=O)c2c(F)cccc2F)CC1	-11.0%	nt	nt	nt	nt	nt
C=C(C)C(=O)Nc1cccc(C2=NOC3(C2)C[C@H](C(N)=O)N(C(=O)CC)C3)c1 (stereo not given in full)	7.94µM*	10µM*	nt	2.3%	3.55µM*	?
COC(=O)CN1C(=O)[C@H]2[C@@H](c3ccc(C)o3)N3C(=O)CN(Cc4ccccc4)C(=O)[C@@]3(Cc3ccccc3)[C@H]2C1=O	-16.3%	17.7%	4.6%	?	-4.4%	-20.6%
CNC(=O)NC(=O)C(C)OC(=O)c1c2c(nc3ccccc13)/C(=C/c1cccs1)CC2 (stereo not given)	6.7%	39.8%	?	31.6µM*	1.3%	-7.5%[59 µM]
COc1cc(OC)cc(-c2nnc3n2N=C(c2ccccc2OC)CS3)c1	?	nt	nt	-6.5%	nt	nt
Cc1ccc(CNC(=O)CN2CCN(c3ccc(F)cc3)CC2)cc1	-9.7%	44.1%	-3.4%	4.3%	5.8%	nt
Cc1ccccc1N1CC(C(=O)Nc2ccc(S(=O)(=O)N3CCCCC3)cc2)CC1=O (stereo not given)	-17.4%[57.1 µM]	36.5%	nt	-11.6%	-8.4%	70.8µM*
CC(C)N1CCOC1c1ccccc1 (stereo not given)	-14.4%	23.0%	nt	nt	nt	nt
